# Screening data deposited in PubChem BioAssay by National Center for Advancing Translational Sciences (NCATS).
# HTT prom inh: Primary qHTS for Identification of Small Molecule Inhibitors of Huntingtin Promoter Activity. HEK293 HTT promoter firefly luciferase reporter, 24 h. Potency, µM (titrated, usually from 57.5 µM), most hits filed as inhibitors. 0.93% of 48,000 active; also: nearly all actives have a fitted effect of over 50% in size
#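 HEK293 Fluc reporter, 2,500 cells/well, 24 h pre-culture; cpds up to 57.5 uM final, 24 h 37 degrees C; Dual-Glo, 10 min RT; normalized vehicle = 0%, zero RLU = -100%.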
# HTT-AS act: Primary qHTS for Identification of Small Molecule Activators of Huntingtin-Antisense Promoter Activity; HEK293 HTT-AS promoter firefly luciferase reporter, 24 h; response scale: percent change from vehicle, -100% = no light; Potency, µM (highest dose often 57.5 µM), hits mostly activators; 0.24% of 48,000 active; AID 1508624, 2021; also: nearly all actives have a fitted effect of over 55% in size
#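 Firefly luciferase signal from promoter-reporter HEK293 cells was scaled between vehicle (0%) and zero RLU (-100%). Compounds were tested at final concentrations of up to 57.5 uM over 24 h at 37 degrees C. PTC124 at 50 uM final served as control inhibitor.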
# NTMT1 inh: Primary qHTS for Inhibitors of N-terminal methyltransferase 1 (NTMT1): MTaseGlo Assay; Potency, µM (highest dose often 114 µM), usual class: inhibitors; N-terminal Xaa-Pro-Lys N-methyltransferase 1 (Homo sapiens), Q9BV86; NTMT1 MTase-Glo SAH luminescence, purified enzyme; AID 1645870, 2021; 2.5% of 59,000 active; also: nearly all actives have a fitted effect of over 65% in size
# Target sequence (Q9BV86 whole entry, looked up): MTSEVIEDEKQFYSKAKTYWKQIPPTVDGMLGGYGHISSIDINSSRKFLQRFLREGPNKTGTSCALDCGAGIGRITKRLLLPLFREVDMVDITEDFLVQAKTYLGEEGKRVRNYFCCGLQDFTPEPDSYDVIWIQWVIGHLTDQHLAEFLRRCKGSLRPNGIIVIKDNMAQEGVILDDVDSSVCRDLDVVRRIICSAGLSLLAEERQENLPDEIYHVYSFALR
# GPR32 ag: qHTS for Agonists of Human Resolvin D1 Receptor DRV1; activation, % at 76.9 µM; Probable G-protein coupled receptor 32 (Homo sapiens), O75388; CHO-K1 GPR32 beta-arrestin PathHunter luminescence, 90 min; zero percent set by DMSO-only wells; AID 1346428, 2018; 2.5% of 48,000 active;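 active = activation of at least 60% and not above a set upper limit, about 1 call in 100 departs from these limits; inconclusive = activation of 40% to 60%, or above that upper limit; inactive = activation under 40%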
#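 Agonism was scored as beta-arrestin recruitment to ProLink-fused GPR32 in stably transfected CHO-K1 cells, giving a chemiluminescent beta-Gal signal; compounds were incubated 90 min at 37 °C.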
# CLK4 KinaseGlo: Confirmation Assay for Inhibitors of CDC-like Kinase 4 (Kinase-Glo Assay): SAR round 2. shares compounds with NTMT1 inh. 90% of 90 active. recombinant Clk4, Kinase-Glo ATP luminescence, 4.5 h. AID 493204, 2011. Potency, µM (doses to about 76.9 µM), hits mostly inhibitors
# Sfp PPTase inh: qHTS Assay for Inhibitos of Bacillus subtilis Sfp phosphopantetheinyl transferase (PPTase): Chemistry Optimization Followup | shares compounds with NTMT1 inh | Potency, µM (series often up to 114 µM), actives largely listed as inhibitors | purified Sfp PPTase enzyme activity, qHTS | 78% of 230 active
# HM489 growth: qHTS for Inhibitos of Bacillus subtilis Sfp phosphopantetheinyl transferase (PPTase): Chemistry Optimization Followup in B. Subtilis HM489; B. subtilis HM489 (acpS-) growth, BacTiter-Glo, 5 h; shares compounds with NTMT1 inh; Potency, µM (doses to about 114 µM), hits mostly inhibitors; 50% of 220 active
# Sfp PPTase gel: Gel-Based Assay for Inhibitos of Bacillus subtilis Sfp phosphopantetheinyl transferase (PPTase): Chemistry Optimization Followup; shares compounds with NTMT1 inh; purified Sfp PPTase, gel-based product detection; Potency, µM (series often up to 250 µM), most hits filed as inhibitors; 54% of 220 active; AID 540355, 2011
# Sfp inh SAR2: qHTS Assay for Inhibitors of Bacillus subtilis Sfp phosphopantetheinyl transferase (PPTase): SAR Round 2; shares compounds with NTMT1 inh; purified Sfp enzyme, PPTase activity, qHTS; Potency, µM (doses to about 57.1 µM), most hits filed as inhibitors; 87% of 230 active
# HSD17B4 inh: Extended Characterization of HPGD Inhibitors: Counterscreen Against HSD17b4 | purified HSD17B4, estradiol/NAD+, NADH fluorescence | AID 743187, 2013 | Potency, µM (top dose mostly 57.1 µM), hits mostly inhibitors | shares compounds with NTMT1 inh | 10% of 230 active
# ALDH1A1 counter: Extended Characterization of HPGD Inhibitors: Counterscreen Against ALDH1A1. 93% of 230 active. shares compounds with NTMT1 inh. recombinant ALDH1A1, NADH fluorescence, propionaldehyde/NAD+. Potency, µM (top dose mostly 57.1 µM), usual class: inhibitors
# NNMT inh: Counterscreen qHTS for Inhibitors of N-terminal methyltransferase 1 (NTMT1): NNMT MTaseGlo assay; NNMT MTase-Glo luminescence, SAH detection; 10% of 120 active; shares compounds with NTMT1 inh; AID 1645878, 2021; Potency, µM (highest dose often 57.1 µM), most hits filed as inhibitors
# Target sequence (P40261 whole entry, looked up): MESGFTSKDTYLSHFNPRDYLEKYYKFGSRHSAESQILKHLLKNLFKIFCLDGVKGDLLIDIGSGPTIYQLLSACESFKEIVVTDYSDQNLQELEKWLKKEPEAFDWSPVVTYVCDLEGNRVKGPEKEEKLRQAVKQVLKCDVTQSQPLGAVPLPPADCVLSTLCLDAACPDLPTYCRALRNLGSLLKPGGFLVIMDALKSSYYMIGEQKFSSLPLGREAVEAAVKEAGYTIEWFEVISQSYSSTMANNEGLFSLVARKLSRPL
# Hits are given with their value; – = inactive; ? = inconclusive; · = not tested or not shown; [ ] = dose if it differs, or a comment. Most compounds without a hit are left out; they make up all but 4.6% or so of the library. Unless noted, calls follow the shape of the dose curve; as a rule, active = well fitted curve in the direction sought with a large enough effect; inconclusive = small, poorly fitted or top-dose-only effect, or another doubt; inactive = no such curve, though single readings can be large; an effect the other way counts as inactive or inconclusive.
SMILES,HTT prom inh,HTT-AS act,NTMT1 inh,GPR32 ag,NNMT inh,others
Oc1ccccc1,–,–,–,–,·,
CCCN(CCC)C(=O)c1c[nH]c2ccc(S(=O)(=O)N(C)c3ccc(OCC)cc3)cc2c1=O,–,–,–,–,·,
Cc1ccc(-c2ccc3ncc4c(c3n2)n(C2CCN(C(=O)[C@H](C)O)CC2)c(=O)n4C)cn1,·,·,16µM,·,?,
O=C(Cc1ccc(Cl)c(Cl)c1)Nc1ccc(S(=O)(=O)Nc2cccc(O)c2)cc1,·,·,–,·,·,
Cc1cc(-c2nnc3n2CCC3)c(C)n1-c1ccccc1,·,·,–,·,·,
CN=c1nc(-c2ccccc2)n(-c2ccccc2)s1,·,·,·,–,22µM,
CC(=O)N[C@@H](CC(C)C)C(=O)N[C@@H](CCC(=O)O)C(=O)N[C@@H](CCC(=O)O)C(=O)N[C@@H](CC(=O)O)C(=O)Nc1ccc2c(C(F)(F)F)cc(=O)oc2c1,·,·,–,·,–,
CN1CCN(c2ncc3nc(-c4cn(C)c5ccccc45)c(=O)n(Cc4cccs4)c3n2)CC1,·,·,·,·,·,CLK4 KinaseGlo=–
Cc1ccc(C(=O)Nc2ccccc2)cc1S(=O)(=O)Nc1ccc(Br)cc1,?,–,–,?,·,
N#Cc1ccc(Nc2nc(-c3ccc(O)cc3O)cs2)cc1C(F)(F)F,·,·,?,·,–,
CC(=O)N[C@H]1[C@H](O[C@H]2CC[C@@]3(C)C(CC[C@]4(C)C3CC=C3C5CC(C)(C)CC[C@]5(C(=O)O)[C@H](O)C[C@]34C)C2(C)C)O[C@H](CO[C@@H]2OC[C@H](O)[C@H](O)[C@H]2O[C@@H]2OC[C@@H](O)[C@H](O)[C@H]2O)[C@@H](O)[C@@H]1O (stereo not given in full),·,·,–[12.6 µM],·,·,
Cc1ccc(NC(=O)N2CCN(c3nc(N)nc4sc(-c5cccnc5)nc34)CC2)cc1,·,·,–,·,–,
